According to the supplement of paper PMC10646978:
± gives the standard deviation.

Tests used:
Conditions in all cases: modulator concentration 10 µM
[1] = test system: RAW-Dual (murine macrophage reporter line); experiment: NF-kB reporter (SEAP) activity fold change vs agonist alone; higher = enhanced NF-kB activity
Method in brief: (§1)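 Overnight stimulation with a PRR agonist followed pre-incubation for 1 hour at 37 °C with compound at 10 μM final. This was done in RAW-Dual murine macrophage reporter cells seeded at 50 000 per well in 384-well plates. NF-κB (SEAP, QUANTI-Blue absorbance at 620 nm) and IRF (Lucia luciferase, QUANTI-Luc luminescence) were read from the supernatant. Each reporter's fold change relative to the mean agonist-only control on the same plate was averaged over replicate plates.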

[2] = test system: RAW-Dual (murine macrophage reporter line); experiment: IRF reporter (Lucia luciferase) activity fold change vs agonist alone; higher = enhanced IRF activity
Method in brief: as §1

[3] = test system: RAW-Dual (murine macrophage reporter line); experiment: viability score (confluency relative to resting cells, overnight) (fraction); higher = more viable, active = viable (0.7 or more)
Method in brief: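 RAW-Dual macrophages in 384-well plates were incubated overnight with compound, final concentration 10 μM. Confluency images from IncuCyte were processed in IncuCyte software into two masks covering all imaged wells. The viability score is each well's confluency relative to resting cells, and a compound met the cutoff when both masks exceeded 70% of resting cells.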

[4] = agonist: CpG ODN 1826 0.5 ug/mL

Row | SMILES | NF-kB reporter [1, 4] | NF-kB reporter ([1]; agonist: LPS 0.1 ug/mL) | NF-kB reporter ([1]; agonist: MPLA […]) | IRF reporter ([2]; agonist: 3'3'-cGAMP 10 ug/mL) | IRF reporter ([2]; agonist: LPS 0.1 ug/mL) | IRF reporter ([2]; agonist: MPLA […]) | viability score [3]
1 | Cc1ccc(S(=O)(=O)O)cc1.NC(=O)c1cccc2cn(-c3ccc([C@@H]4CCCNC4)cc3)nc12 | 0.0798 ± 0.0034 | 0.142 ± 0.017 | 0.372 ± 0.027 | 0.041 ± 0.0076 | 0.0678 ± 0.01 | 0.0808 ± 0.016 | 0.881 (active)
2 | COc1ccc2ccccc2c1-c1nnc2ccc(C(F)(F)F)cn12 | 0.87 ± 0.1 | 0.997 ± 0.056 | 0.854 ± 0.089 | 0.992 ± 0.036 | 1.37 ± 0.18 | 1.07 ± 0.2 | 1.01 (active)
3 | COc1cc(C(C)=O)ccc1OCCCN1CCC(c2noc3cc(F)ccc23)CC1 | 0.986 ± 0.15 | 1.17 ± 0.31 | 0.924 ± 0.056 | 0.834 ± 0.027 | 1.19 ± 0.2 | 1.12 ± 0.11 | 0.991 (active)
4 | COC(=O)C1C(=O)C(=CNCc2ccccc2)C(=O)CC1(C)C (centres undefined) | 1.12 ± 0.1 | 0.99 ± 0.072 | 0.943 ± 0.035 | 1.04 ± 0.18 | 1.06 ± 0.049 | 0.992 ± 0.066 | 1 (active)
5 | Cc1ccc(N2C(=O)CC(Nc3ccc(N4CCOCC4)cc3)C2=O)cc1 (centres undefined) | 1.04 ± 0.11 | 1.09 ± 0.09 | 0.823 ± 0.057 | 0.641 ± 0.016 | 1.2 ± 0.16 | 0.908 ± 0.11 | 1.01 (active)
6 | CSc1ccc(C2Nc3ccccc3-c3nnc(SCc4ccc(C)cc4)nc3O2)cc1 (centres undefined) | 0.817 ± 0.094 | 0.952 ± 0.047 | 1.19 ± 0.1 | 0.877 ± 0.058 | 1.08 ± 0.091 | 1.18 ± 0.14 | 1.01 (active)
7 | CC(NCCc1c[nH]c2ccccc12)=C1C(=O)c2ccccc2C1=O | 0.972 ± 0.081 | 0.979 ± 0.11 | 1.15 ± 0.05 | 0.425 ± 0.027 | 0.989 ± 0.033 | 1.28 ± 0.11 | 0.991 (active)
8 | COc1c(Cl)ccc(Cl)c1C(=O)NCc1ccccc1 | 0.812 ± 0.13 | 1.01 ± 0.12 | 1.06 ± 0.11 | 1.15 ± 0.03 | 1.25 ± 0.14 | 1.33 ± 0.25 | 1 (active)
9 | Cc1ccc(C2(O)C=CC(C)(C(Cl)(Cl)Cl)C=C2)cc1 (centres undefined) | 0.687 ± 0.054 | 0.974 ± 0.063 | 1.02 ± 0.067 | 0.455 ± 0.093 | 0.989 ± 0.047 | 0.915 ± 0.14 | 1 (active)
10 | COc1ccc(NC(=O)CN(c2ccc(C)c(C)c2)S(C)(=O)=O)cc1 | 0.831 ± 0.068 | 1.02 ± 0.061 | 1.07 ± 0.12 | 0.88 ± 0.046 | 1.46 ± 0.084 | 1.53 ± 0.14 | 0.998 (active)
11 | Cc1cccc(C(=O)N2CCCC(c3nnc(CC(C)(C)C)o3)C2)c1 (centres undefined) | 0.877 ± 0.037 | 0.942 ± 0.16 | 1.35 ± 0.08 | 0.924 ± 0.043 | 1.33 ± 0.3 | 1.36 ± 0.47 | 0.944 (active)
12 | COc1cccc(C=NNc2nnc(C)c(=O)[nH]2)c1OC | 0.888 ± 0.27 | 1.08 ± 0.094 | 0.993 ± 0.12 | 0.952 ± 0.038 | 1.09 ± 0.22 | 1.15 ± 0.29 | 1.01 (active)
13 | O=S(=O)(Nc1nc2ccccc2n2nnnc12)c1ccc(F)cc1 | 1.01 ± 0.1 | 1.03 ± 0.068 | 0.934 ± 0.067 | 0.865 ± 0.021 | 1.21 ± 0.15 | 0.964 ± 0.25 | 1.01 (active)
14 | COc1cc2c(cc1OC)C(=S)NC1(CCCC1)C2 | 0.886 ± 0.33 | 0.985 ± 0.12 | 0.941 ± 0.1 | 0.962 ± 0.04 | 1.04 ± 0.16 | 1.28 ± 0.23 | 0.596 (inactive)
15 | OCCN1CCN(CCCN2c3ccccc3C=Cc3ccccc32)CC1 [Prestw-1456] | 0.862 ± 0.066 | 1 ± 0.082 | 1.37 ± 0.053 | 0.807 ± 0.029 | 1.06 ± 0.049 | 1.49 ± 0.18 | 0.904 (active)
16 | CCC(=O)Nc1ccc(NC(=O)c2ccc([N+](=O)[O-])cc2)cc1 | 0.982 ± 0.086 | 1.05 ± 0.072 | 0.991 ± 0.14 | 0.978 ± 0.054 | 1.43 ± 0.12 | 1.12 ± 0.075 | 1.01 (active)
17 | CC(C)(C)c1ccc(C(=O)Nc2nc3ccc([N+](=O)[O-])cc3s2)cc1 | 1.06 ± 0.085 | 1.05 ± 0.072 | 1 ± 0.035 | 1.04 ± 0.23 | 0.986 ± 0.074 | 1.1 ± 0.11 | 1 (active)
18 | CCOCC(=O)Nc1ccc(N2CCCCC2=O)c(C)c1 | 0.884 ± 0.11 | 0.79 ± 0.11 | 0.828 ± 0.16 | 0.899 ± 0.12 | 1.06 ± 0.14 | 1 ± 0.3 | 0.93 (active)
19 | Cn1nc2c(c1CNS(=O)(=O)CCC(F)(F)F)CCC2 | 0.93 ± 0.077 | 0.805 ± 0.064 | 1.17 ± 0.15 | 1.01 ± 0.049 | 1.32 ± 0.2 | 1.41 ± 0.49 | 0.981 (active)
20 | CCCCC1=NC2(CCCC2)C(=O)N1Cc1ccc(-c2ccccc2-c2nn[nH]n2)cc1 | 1.05 ± 0.079 | 0.951 ± 0.08 | 0.978 ± 0.026 | 0.948 ± 0.052 | 1.01 ± 0.15 | 0.945 ± 0.18 | 1 (active)
21 | O=c1c2ccccc2n(Cc2nc(-c3ccc(F)c(F)c3)no2)c(=O)n1C1CC1 | 0.84 ± 0.076 | 1.21 ± 0.096 | 0.923 ± 0.11 | 0.995 ± 0.074 | 1.04 ± 0.074 | 1.07 ± 0.15 | 0.971 (active)
22 | CCOc1ccc(Nc2oc(-c3ccc(COc4ccc(C)cc4)o3)nc2C#N)cc1 | 1.03 ± 0.082 | 0.717 ± 0.089 | 1.04 ± 0.099 | 0.998 ± 0.035 | 1.41 ± 0.24 | 1.67 ± 0.41 | 0.832 (active)
23 | Cl.O=C(c1ccc(OCCN2CCCCC2)cc1)c1c(-c2ccc(O)cc2)sc2cc(O)ccc12 | 0.106 ± 0.015 | 1.14 ± 0.27 | 2.12 ± 0.12 | 0.55 ± 0.023 | 0.901 ± 0.24 | 1.5 ± 0.18 | 0.254 (inactive)
24 | OCC1OC(Oc2ccc(O)cc2)C(O)C(O)C1O (centres undefined) | 1.23 ± 0.3 | 0.965 ± 0.069 | 1.02 ± 0.08 | 0.891 ± 0.049 | 1.14 ± 0.2 | 1.2 ± 0.11 | 1 (active)
25 | NC(=O)CCC(N)C(=O)O (centres undefined) | 1.13 ± 0.32 | 0.935 ± 0.051 | 1.03 ± 0.1 | 0.883 ± 0.049 | 1.1 ± 0.16 | 0.999 ± 0.097 | 0.997 (active)
26 | N#C[C@@H]1C[C@@H]2C[C@@H]2N1C(=O)[C@@H](N)C12CC3CC(CC(O)(C3)C1)C2.O | 1.06 ± 0.083 | 0.968 ± 0.15 | 0.955 ± 0.024 | 0.956 ± 0.066 | 0.921 ± 0.068 | 0.871 ± 0.074 | 0.999 (active)
27 | COc1ccc2cc(CCC(C)=O)ccc2c1 | 1.23 ± 0.19 | 1.19 ± 0.56 | 1.06 ± 0.11 | 0.931 ± 0.03 | 1.18 ± 0.45 | 1.2 ± 0.098 | 0.95 (active)
